Compounds with a hit are over-represented: about 5.3% of the library has one in this group of screens.
Tau FP inhib – tau fibrillization inhibition (FP); P10636; K18 P301L tau heparin fibrillization, Alexa594 FP, 6 h; Potency, µM (titrated, usually from 57.7 µM), inactives show at the highest dose activity, negative = inhibition, most hits filed as inhibitors; 0.39% of 280,000 active; AID 1468; also: potency is read from the fitted curve at half-maximal effect; nearly all actives have a fitted effect of over 55% in size
Target sequence (P10636 561-689 P618L limits assumed): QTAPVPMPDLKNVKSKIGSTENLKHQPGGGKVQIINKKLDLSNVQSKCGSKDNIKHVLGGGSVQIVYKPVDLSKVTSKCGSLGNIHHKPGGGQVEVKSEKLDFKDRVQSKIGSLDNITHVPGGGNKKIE
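Human K18 P301L fragment (15 uM unlabeled plus 0.24 uM Alexa 594-labeled) in 100 mM sodium acetate pH 7 with compound, aggregation induced by 20 uM heparin for 6 hr at 37 C. ThT (30 uM) added for 1 hr, then Alexa 594 FP read.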
Tau fluor cs – counter-screen for tau fibril formation inhibitors. tau K18 P301L Alexa594 fluorescence, heparin fibrillization. Potency, µM (highest dose often 57.7 µM), for the others: top-dose activity change, negative = decrease. 0.93% of 280,000 active; also: potency is read from the fitted curve at half-maximal effect; nearly all actives have a fitted effect of over 55% in size
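Human tau K18 P301L (15 uM unlabeled, 0.24 uM Alexa 594-labeled) in 100 mM sodium acetate pH 7 with 20 uM heparin, 6 hr at 37 C. ThT 30 uM added, 1 hr ambient; Alexa 594 FP and total fluorescence read at 555/632 nm.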
Sfp inh – Sfp phosphopantetheinyl transferase inhibition; Q9F4F7; Potency, µM, without a hit: largest response in the series, negative = inhibition, actives largely listed as inhibitors; 3.5% of 310,000 active; Biochemical Sfp PPTase activity, qHTS;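 also: the enzyme is Sfp with the accession as filed and its product quenches rhodamine fluorescence; potency is read from the fitted curve at half-maximal effect; 0% = enzyme reaction without inhibitor and -100% = no enzyme wells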
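Compounds were incubated with enzyme (final 15 nM) for 15 min at room temperature before substrate addition started the reaction. Fluorescence at 525 nm excitation, 598 nm emission was recorded immediately and after 30 minutes.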
JMJD2E inh – JMJD2E (human) inhibition | AID 2147 | Potency, µM (series often up to 57.1 µM), for the others: at the highest dose activity change, negative = inhibition, most hits filed as inhibitors | 1.6% of 230,000 active | B2RXH2 | JMJD2E catalytic domain, FDH-coupled NADH fluorescence (FDH is formaldehyde dehydrogenase);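 also: potency is read from the fitted curve at half-maximal effect; 0% = wells with enzyme and -100% = buffer wells without enzyme; nearly all actives have a fitted effect of over 50% in size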
Target sequence (B2RXH2 1-337 limits assumed): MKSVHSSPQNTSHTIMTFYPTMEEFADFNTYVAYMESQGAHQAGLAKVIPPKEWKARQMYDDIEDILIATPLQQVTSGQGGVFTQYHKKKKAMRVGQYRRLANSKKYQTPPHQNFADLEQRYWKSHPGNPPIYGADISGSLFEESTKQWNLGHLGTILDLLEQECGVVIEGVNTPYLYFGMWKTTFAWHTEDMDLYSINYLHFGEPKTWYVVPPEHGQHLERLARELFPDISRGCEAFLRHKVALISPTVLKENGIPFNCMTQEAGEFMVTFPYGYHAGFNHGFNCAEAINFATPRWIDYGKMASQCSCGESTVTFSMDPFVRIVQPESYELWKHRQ
Tau ThT inhib – tau fibrillization inhibition (ThT binding); recombinant tau K18 P301L (four-repeat tau fragment), heparin-induced fibrillization, ThT fluorescence; 2.1% of 270,000 active; Potency, µM (top dose mostly 57.4 µM), inactives show at the top dose activity, negative = inhibition, usual class: inhibitors; AID 1460; also: potency is read from the fitted curve at half-maximal effect; nearly all actives have a fitted effect of over 55% in size
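Heparin-induced fibrillization of the P301L-mutant K18 repeat-domain fragment of human tau was followed by ThT binding in quantitative high-throughput format.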
FBPA coupling cs – inhibits coupling enzyme system, counter-screen for aldolase hits. coupling enzyme system counterscreen, AmpLite Red fluorescence. 0.67% of 290,000 active. activity change, negative = inhibition, % at 58.2 µM, hits read low; in the data active = activity change below about -30%
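Activity here indicates interference with the coupling reaction, not aldolase inhibition. Compounds at 57.5 uM final met coupling enzymes for 10 min at RT; substrate and AmpLite Red detection followed, with a 525/598 nm fluorescence read after 20 min.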
An asterisk follows results filed as active; [ ] = remark or other dose. Unless noted, calls follow the shape of the dose curve; as a rule, active = well fitted curve in the direction sought with a large enough effect; inconclusive = small, poorly fitted or top-dose-only effect, or another doubt; inactive = no such curve, though single readings can be large; an effect the other way counts as inactive or inconclusive. Unless noted, % is scaled to controls: 0 for no effect and ±100 for the full control effect.

What do the screens show for `O=C(Cn1nc(Cc2cccnc2)c2ccccc2c1=O)Nc1cccc(C(F)(F)F)c1`?
Tau FP inhib: -15%; Tau fluor cs: inconclusive; Tau ThT inhib: inconclusive

What do the screens show for `CCOC(=O)c1[nH]c(Cc2[nH]c(C(=O)OCC)c(C)c2CCC(=O)OC)c(CCC(=O)OC)c1C`?
Tau FP inhib: 8%; Tau fluor cs: -10%; Sfp inh: 56µM*; JMJD2E inh: -9%; Tau ThT inhib: -14%; FBPA coupling cs: -5

What do the screens show for `COC(=O)c1sccc1NC(=O)c1cc(-c2cccc(C)c2)nc2ccccc12`?
Tau FP inhib: -13%; Tau fluor cs: -21%; Sfp inh: 16µM*; JMJD2E inh: inconclusive; Tau ThT inhib: -11%; FBPA coupling cs: 1

What do the screens show for `CC(C)CC(CSc1ccc(Br)cc1)N1CCN(CC(C)C)CCC1=O` (stereo not given)?
Sfp inh: -9%; FBPA coupling cs: 0

How did CCN(CC)c1ccc(NC(=O)c2c(C)nn(-c3ccc(F)cc3)c2-n2cccc2)c(C)c1 do in these assays?
Tau FP inhib: inconclusive; Tau fluor cs: -12%; Tau ThT inhib: inconclusive

Results for O=C1C(=O)N(Cc2cccc([N+](=O)[O-])c2)c2ccccc21 ?
Tau FP inhib: 5%; Tau fluor cs: 3%; Sfp inh: 5%; JMJD2E inh: 5%; Tau ThT inhib: -13%; FBPA coupling cs: -4

How did O=C1OC(/C=C/c2ccccc2)=NC/1=C/C=C/c1ccccc1 do in these assays?
Tau FP inhib: -13%; Tau fluor cs: -3%; Sfp inh: -3%; JMJD2E inh: -9%; Tau ThT inhib: 16µM*; FBPA coupling cs: 4

Results for COc1ccc(Nc2cc(C(=O)NCCCOC(C)C)c3ccccc3n2)c(OC)c1 ?
Sfp inh: -4%; FBPA coupling cs: 2

What do the screens show for `Cc1ccc(/C=N/n2cc(-c3ccccc3)[nH]c2=S)s1`?
Tau FP inhib: -12%; Tau fluor cs: inconclusive; Sfp inh: 32µM*; JMJD2E inh: inconclusive; Tau ThT inhib: inconclusive; FBPA coupling cs: 4

What do the screens show for `COc1ccc(NC(=O)Cn2cc(C(=O)C3CCCCC3)c3ccccc32)cc1`?
Tau FP inhib: inconclusive; Tau fluor cs: inconclusive; Tau ThT inhib: 0%

What do the screens show for `COc1cc(CNCCSc2nnnn2C)cc(Br)c1OCc1ccc(F)cc1`?
Tau FP inhib: -1%; Tau fluor cs: -25%; Sfp inh: 14µM*; JMJD2E inh: -1%; Tau ThT inhib: inconclusive; FBPA coupling cs: -6

Results for CCOc1ccc(NC(=O)c2ccc(N)cc2)cc1 ?
Tau FP inhib: 8%; Tau fluor cs: -4%; Sfp inh: 16%; JMJD2E inh: 6%; Tau ThT inhib: -14%; FBPA coupling cs: 2

What do the screens show for `CCOc1cc(S(=O)(=O)NCCc2c(C)[nH]c3ccc(C)cc23)ccc1F`?
Tau FP inhib: inconclusive; Tau fluor cs: inconclusive; Tau ThT inhib: -8%

Results for Cc1ccc([N+](=O)[O-])c(C)[n+]1C ?
Tau FP inhib: -4%; Tau fluor cs: inconclusive; Sfp inh: -25%; JMJD2E inh: 18µM*; Tau ThT inhib: inconclusive; FBPA coupling cs: -8

What do the screens show for `CCOC(=O)c1ccc(/C=C2/C=C(c3ccccc3)N(c3ccc(Cl)c(C(=O)O)c3)C2=O)cc1`?
Tau FP inhib: -10%; Tau fluor cs: 8%; Sfp inh: inconclusive; JMJD2E inh: 1%; Tau ThT inhib: 16µM*; FBPA coupling cs: 7

Results for Cc1cccc(-n2c(=O)[nH]c3c(C(N)=O)nc(-c4ccccc4Cl)nc32)c1 ?
Tau FP inhib: -8%; Tau fluor cs: 1%; Sfp inh: 3%; JMJD2E inh: 1.8µM*; Tau ThT inhib: 8%; FBPA coupling cs: 1

Results for Cc1nn(CCC(=O)NNC(=S)Nc2ccc(F)cc2)c(C)c1[N+](=O)[O-] ?
Tau FP inhib: -10%; Tau fluor cs: -11%; Sfp inh: -7%; JMJD2E inh: 8%; Tau ThT inhib: -8%; FBPA coupling cs: -1

What do the screens show for `CCOC(=O)CNC(=O)/C=C/c1ccc2c(c1)OCO2`?
Tau FP inhib: 2%; Tau fluor cs: 9%; Sfp inh: 13%; JMJD2E inh: inconclusive; Tau ThT inhib: 0%; FBPA coupling cs: 2

Results for Cc1ccc(C(C[N+](=O)[O-])Sc2ccc(N)cc2)cc1 (stereo not given) ?
Tau FP inhib: inconclusive; Tau fluor cs: inconclusive; Sfp inh: 5.6µM*; JMJD2E inh: -10%; Tau ThT inhib: 18µM*; FBPA coupling cs: 3

What do the screens show for `CSc1ccccc1NC(=O)c1noc(C)c1[N+](=O)[O-]`?
Sfp inh: 45µM*

How did COc1cccc(C2=CC(c3ccccc3F)n3ncc(C(=O)Nc4ccc(F)cc4)c3N2)c1 (stereo not given) do in these assays?
Tau FP inhib: inconclusive; Tau fluor cs: inconclusive; Tau ThT inhib: -11%

How did Brc1ccc([C@H]2CN3CCSC3=N2)cc1 do in these assays?
Tau FP inhib: -1%; Tau fluor cs: -4%; JMJD2E inh: 11µM*; Tau ThT inhib: -9%

Results for COc1ccc(NCC(=O)N/N=C/c2cc([N+](=O)[O-])ccc2N2CCCC2)cc1 ?
Tau FP inhib: 18%; Tau fluor cs: inconclusive; Sfp inh: 2%; JMJD2E inh: -21%; Tau ThT inhib: 11µM*; FBPA coupling cs: -10

How did Cc1ccc(NC(=O)Nc2nnc(SCC(=O)N3CCC(C)CC3)s2)cc1 do in these assays?
Tau FP inhib: inconclusive; Tau fluor cs: inconclusive; Tau ThT inhib: -11%

How did CC(C)Cn1nnnc1S(=O)(=O)CCc1ccccc1 do in these assays?
Tau FP inhib: 2%; Tau fluor cs: 3%; Sfp inh: 21%; JMJD2E inh: -1%; Tau ThT inhib: 9%; FBPA coupling cs: -1

How did S=c1[nH]nc(COc2ccccc2)n1/N=C/c1ccc(Br)cc1 do in these assays?
Sfp inh: 63µM*; FBPA coupling cs: -3

Results for C#CC[N+](C)(C)CCCCCCCCCCCC ?
Tau FP inhib: inconclusive; Tau fluor cs: -2%; Sfp inh: -20%; JMJD2E inh: 3%; Tau ThT inhib: -12%; FBPA coupling cs: 3

How did c1ccc(CCSc2ncnc3nc[nH]c23)cc1 do in these assays?
Tau FP inhib: 5%; Tau fluor cs: 1%; Sfp inh: 12%; JMJD2E inh: 7%; Tau ThT inhib: -1%; FBPA coupling cs: -1

Bioassay records: PubChem BioAssay, National Center for Advancing Translational Sciences (NCATS)
